This is a sample that favours compounds with a hit; in the whole collection about 3.4% have one here.
FBW7 act: activators of human E3 ligase FBW7. Q969H0. AlphaScreen FBW7–phospho-cyclin E peptide binding, activator screen. normalized activity (activation), % at 26.1 µM. hit rate 0.13% among 650,000; in the data active = normalized activity above about 1.9%;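 also: purified mutant Fbw7 with reduced substrate affinity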
MITF inh: blocks human microphthalmia-associated transcription factor; O75030; AlphaScreen MITF homodimerization, bead proximity signal; inhibition, % at 2.6 µM; hit rate 0.91% among 650,000; AID 1259374; in the data active = inhibition above about 50%
GPR151 activ: activates the human receptor GPR151 | Q8TDV0 | PathHunter beta-arrestin GPR151 cells, luminescence | activation, % at 11.2 µM | hit rate 1% among 650,000 | AID 1508602; in the data active = activation above about 4.9%
Target sequence (Q8TDV0 whole entry, looked up): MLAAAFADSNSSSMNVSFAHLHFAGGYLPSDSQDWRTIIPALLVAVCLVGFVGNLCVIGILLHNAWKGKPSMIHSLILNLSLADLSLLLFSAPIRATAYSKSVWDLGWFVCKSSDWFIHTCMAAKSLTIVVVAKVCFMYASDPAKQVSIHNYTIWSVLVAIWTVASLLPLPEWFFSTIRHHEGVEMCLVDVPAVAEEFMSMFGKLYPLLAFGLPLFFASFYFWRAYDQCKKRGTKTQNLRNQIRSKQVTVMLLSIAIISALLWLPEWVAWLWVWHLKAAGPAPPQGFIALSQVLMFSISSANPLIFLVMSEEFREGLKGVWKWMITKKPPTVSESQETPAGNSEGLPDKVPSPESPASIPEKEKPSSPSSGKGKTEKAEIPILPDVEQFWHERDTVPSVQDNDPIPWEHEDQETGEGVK
TEAD-YAP block: TEAD-YAP interaction inhibition. HEK-TIYL cells, TEAD-Gal4/YAP UAS-luciferase luminescence. inhibition, % at 9.12 µM. hit rate 1.4% among 640,000. AID 1259422; in the data active = inhibition above about 32%
Hits are given with their value; 0 = inactive.

SMILES | FBW7 act | MITF inh | GPR151 activ | TEAD-YAP block
Clc1ccc2nc(C3CCN(Cc4nnnn4Cc4cccs4)CC3)[nH]c2c1 | 0 | 0 | 0 | 36
COC(=O)c1ccc2nc(C)cc(Nc3ccc(C(=O)O)cc3)c2c1 | 0 | 0 | 0 | 0
CCN(CC)C(=O)c1sc2ncnc(N3CCN(c4ccccc4)CC3)c2c1C | 2.0 | 0 | 0 | 0
c1ccc(-n2cnc3c(NC4CC4)nc(Nc4ccc(-n5ccnc5)cc4)nc32)cc1 | 0 | 0 | 0 | 41
Cc1ccc(Oc2cc(Nc3c(C)cc(C)cc3C)c3c4c(onc24)-c2ccccc2C3=O)cc1 | 0 | 0 | 0 | 0
O=c1[nH]c(N2CCCCC2)nc2c1CCN(Cc1ccc3nccnc3c1)C2 | 0 | 0 | 0 | 0
Cc1nc2ccccn2c1C(=O)Nc1ccccc1 | 0 | 0 | 0 | 0
CCOc1cccc(CN2CCN(C3CCN(C(C)C)CC3)C(CCO)C2)c1O (stereo not given) | 0 | 0 | 0 | 0
Cc1c(C(=O)Nc2ccc(C(F)(F)F)cc2)sc2ncn(CC(=O)Nc3ccc(C(C)C)cc3)c(=O)c12 | 0 | 0 | 0 | 0
CCOC(=O)C1=C(c2ccccc2)NC(=O)NC1c1ccccc1OCC(C)C (stereo not given) | 0 | 0 | 0 | 0
Cc1ccccc1/C=C1/NC(=O)N(Cc2ccc(F)cc2)C1=O | 0 | 0 | 0 | 0
CCOc1ccc(NC(=O)c2ccc(C(=O)Nc3ccc(OCC)cc3)cc2)cc1 | 0 | 0 | 0 | 0
CC(C)/C=C1/CCCc2c1[nH]c1ccccc1c2=O | 0 | 0 | 0 | 42
COCCn1c(=O)n(CC(=O)N2CCC(C(N)=O)CC2)c2cccnc21 | 5.7 | 0 | 0 | 0
CCOC(=O)c1ccccc1NC(=O)CN1C(=O)C(C)N(c2ccc(C)cc2)C1=O (stereo not given) | 0 | 0 | 0 | 46
Cc1ccnc(NC(c2ccc(F)cc2)c2ccc3cccnc3c2O)c1 (stereo not given) | 0 | 0 | 0 | 73
COC(=O)c1ccc(Nc2cc(C)nc3c(C)cc(C)cc23)cc1 | 0 | 0 | 0 | 49
COc1ccccc1-n1c(CNC(=O)c2ccc(S(=O)(=O)N(C)C)cc2)nnc1SCC(=O)Nc1nnc(C)s1 | 0 | 0 | 0 | 0
Nc1nc2c3cc4c(nc3sc2c2ccccc12)CCC4 | 0 | 0 | 0 | 33.8
COC(=O)C1CCN(C(=O)C2CCCN(C3CCN(Cc4ccccc4)CC3)C2)CC1 (stereo not given) | 0 | 0 | 0 | 0
COc1ccc(C(=O)/C=C\Nc2ccc(S(=O)(=O)Nc3onc(C)c3C)cc2)cc1 | 0 | 0 | 0 | 0
O=C(O)CCC(=O)Nc1ccc(C(=O)Nc2ccccn2)cc1 | 0 | 0 | 0 | 0
COc1ccc(S(=O)(=O)N2CCC(C)CC2)cc1OC | 0 | 0 | 0 | 0
CN(C(=O)C1CCN(C(=O)N2CCCC2)CC1)C(c1ccc(F)cc1)c1ccccn1 (stereo not given) | 0 | 0 | 0 | 0
c1cncc(CCNc2ccc3ncc(-c4ccc5ccccc5c4)n3n2)c1 | 0 | 0 | 0 | 0
SMILES | FBW7 act | MITF inh | GPR151 activ | TEAD-YAP block
CCOC(=O)c1cnc2c(ccc3ccccc32)c1NCCOCCO | 0 | 0 | 0 | 0
CCN1C=C/C(=C/c2cccc[n+]2C)c2ccccc21 | 0 | 0 | 0 | 82
CCOC(=O)c1sc2ncnc(Nc3cccc(C)c3)c2c1C | 0 | 0 | 0 | 0
O=C(CCC(=O)Nc1ccc2c(c1)OCCO2)Nc1ccc2c(c1)OCCO2 | 0 | 0 | 0 | 0
Cc1ccc(C(C)CCN2CCOc3ccc(CN4CCN(CCO)CC4)cc3C2)o1 (stereo not given) | 0 | 0 | 0 | 0
NC(=O)c1ccccc1N=Cc1cccc(Cl)c1Cl | 0 | 0 | 0 | 54
c1ccc(-c2csc(Nc3ccnc(Nc4ccc(N5CCOCC5)cc4)c3)n2)cc1 | 0 | 0 | 0 | 64.3
Cc1cccn2c(=O)c3cc(C(=O)NCc4ccc5c(c4)OCO5)sc3nc12 | 0 | 0 | 0 | 0
Fc1cc(-c2nc(Nc3ccc(-n4cnc(N5CCOCC5)n4)cc3)ncc2F)cc(N2CCOCC2)c1 | 0 | 0 | 0 | 0
O=C(N/N=C/c1cc(Br)c(Br)s1)c1ccncc1 | 0 | 0 | 0 | 0
Clc1ccc(-c2cn3c4ccccc4nc3n2CCNC2CCCCC2)cc1 | 0 | 0 | 0 | 0
O=C(CCCc1nc2ccccc2c(=O)[nH]1)NCc1ccccc1F | 0 | 0 | 0 | 0
O=C(Nc1ccc(S(=O)(=O)N2CCCCC2c2cccnc2)cc1)c1ccc([N+](=O)[O-])cc1 (stereo not given) | 0 | 0 | 0 | 36.4
CC(C)N(CCNc1nc(Nc2ccccn2)nc2c1ncn2C(C)C)C(C)C | 0 | 0 | 0 | 43.0
Cc1cnc(CNc2cc(-c3cncc(-c4ccccc4)c3)nc(C)n2)cn1 | 0 | 0 | 0 | 46
O=C(Oc1ccc(OC(=O)c2ccccc2)cc1)c1ccccc1 | 0 | 0 | 0 | 0
CCN1C(=O)c2cccc3c(N)ccc(c23)C1=O | 0 | 57 | 0 | 0
O=C(Cc1cccc(F)c1)NCc1nnc2n1CCN(Cc1ccc3c(c1)CCO3)CC2 | 0 | 0 | 0 | 0
O=c1nc(N2CCOCC2)nc(Nc2ccc([N+](=O)[O-])cc2)[nH]1 | 0 | 0 | 0 | 0
NC(=O)CSc1nnc(-c2ccncc2)n1-c1cccc(C(F)(F)F)c1 | 2.6 | 0 | 0 | 0
CCOC(=O)N1CC=C2C(C#N)=C(N)C(C#N)(C#N)C(C)C2C1 (stereo not given) | 0 | 0 | 0 | 68
COc1cccc(/C=N/NC(=O)CCCCC(=O)N/N=C/c2cccc(OC)c2)c1 | 0 | 0 | 0 | 74
COc1ccc(C2=NN(C(=O)c3cc(OC)c(OC)c(OC)c3)C(c3ccc(C)cc3)C2)cc1OC (stereo not given) | 0 | 0 | 0 | 46
O=C(COC(=O)c1ccc(Br)cc1)NC1CC1 | 0 | 0 | 0 | 0
COc1ccc(CCNC(=O)CSc2nc3ccc(Br)cc3c3nc4ccccc4n23)cc1OC | 1.9 | 0 | 0 | 0
SMILES | FBW7 act | MITF inh | GPR151 activ | TEAD-YAP block
O=C(Nc1ccc(F)cc1F)C1CCCN(c2ncnc3c2nc2n3CCCCC2)C1 (stereo not given) | 0 | 0 | 0 | 0
O=C(C1CCN(Cc2ccccc2O)CC1)N1CCCCC1 | 0 | 52 | 0 | 0
O=C(c1ccncc1)N1CC[C@@H]2[C@H](CCCN2Cc2ccc(F)cc2)C1 | 0 | 0 | 0 | 0
COc1ccc(-c2cc(C(=O)Nc3nncs3)c3ccccc3n2)c(OC)c1 | 0 | 0 | 0 | 0
CNC(=O)/C(C#N)=C/c1c(Oc2cccc(C)c2C)nc2c(C)cccn2c1=O | 0 | 0 | 0 | 34.9
O=C(c1ccc2cncc(-c3ccsc3)c2n1)N1CCC(O)CC1 | 0 | 0 | 0 | 61
COc1cccc(-c2nc3nc(C)c(CCC(=O)O)c(C)n3n2)c1 | 0 | 0 | 0 | 48
O=S(=O)(c1ccc2ccccc2c1)N1CCCc2ccccc21 | 0 | 0 | 0 | 55.1
CC(=O)N(C1=C(N(C)C)C(=O)c2ccccc2C1=O)c1cccc(Cl)c1 | 0 | 0 | 0 | 93
Fc1ccc(Nc2nccc(-c3cncc(N4CCOCC4)c3)n2)cc1 | 0 | 0 | 0 | 68
O=C(NCCOc1cccc2ccccc12)c1ccccc1O | 0 | 0 | 0 | 0

Screens from PubChem.
